Screening results from PubChem BioAssay.
A selection: hits, their analogues and other compounds. The true share with any hit is near 9.6%.
PostGolgi ctrl – growth inhibition of yeast control strain, primary screen, counter-screen for post-Golgi transport modulator project. efflux-deficient yeast background strain, growth absorbance A615, 16 h. inhibition, % at 10 µM. 98,000 tested, 5% active. AID 738, 2007
PostGolgi yeast – phenotypic screen on post-Golgi transport, primary screen. post-Golgi transport phenotypic cell assay. 98,000 tested, 0.9% active. inhibition, % at 10 µM;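 further: yeast cells grown in 1536-well plates; yeast grown about 18 h at 30C before absorbance read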
Cav3 T inh – Cav3.2 calcium influx blockers – cell-based, Fluo-4 calcium fluorescence, FDSS, MLSMR library, primary screen. Cav3.2-expressing cells; stronger effect = lower value. B-score at 10 µM. 100,000 tested, 4% active;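 active means single-dose well whose peak fluorescence ratio is a statistical outlier from its plate by either plate-standardised score or position-corrected B-score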
hDAT+cocaine – changed hDAT dopamine uptake under cocaine IC80, either direction, primary screen, cocaine antagonist project, cell-based, LLC-PK1 hDAT, [14C]-dopamine uptake, MLSMR; Sodium-dependent dopamine transporter (Homo sapiens), Q01959; LLC-PK1 hDAT cells, [14C]-dopamine uptake with cocaine IC80; actives deviate in either direction; B-score at 10 µM; 110,000 tested, 1.3% active; AID 449768, 2010;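 active means Z score or B-score, a plate-position-corrected score, falls beyond the plate's 99.7% confidence bounds, in either direction; inactive means both scores lie inside the 99.7% bounds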;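 further: scored against the spread of the other compound wells on the same plate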
PLAP activator – PLAP enzyme activators, biochemical, luminescence, HTS; Alkaline phosphatase, placental type (Homo sapiens), P05187; purified PLAP enzyme, luminescent substrate read-out; stronger effect = higher value; 96,000 tested, 1.2% active; activation fold at 20 µM; in the data active means activation fold above about 2
Active calls of the source: *; nt = no result given. Unless noted, no stated cut-off is given here; in the data, active means inhibition above about 30%; inactive means the rest.

SMILES	PostGolgi ctrl	PostGolgi yeast	Cav3 T inh	hDAT+cocaine	PLAP activator
Cn1ncc(C#N)c1NC(=O)C1CC(c2c(F)cccc2Cl)=NO1 (stereo not given)	-2	5	0.74	1.1	1.1
Cc1cc(C)n(Cc2ccc(Cl)cc2Cl)c(=O)c1S(=O)(=O)c1ccccc1	27	-4	-4.3*	0.62	1
COc1ccc(Nc2nc3ccccc3nc2C)cc1	-4	-10	-3.8*	2.1	1.5
CCSC1=C(C#N)C2(CCCCC2)C(C#N)=C(N)N1	3	-4	nt	-0.66	0.9
N#C/C(=C(/O)CN1C(=O)c2ccccc2C1=O)c1nc2ccccc2[nH]1	-7	-3	-4.2	0.042	2.1*
Cc1cccc(Cc2c(C)nc3c(C(=O)NCc4ccco4)cnn3c2C)c1	33*	3	0.083	0.22	1
COC(=O)c1ccc2c(c1)N(Cc1nc(-c3cccc(C)c3)oc1C)C(=O)C1CCCN21 (stereo not given)	1	3	nt	0.9	1.5
Cc1cc2ncn(C(=O)N3CCCCCC3)c2cc1C	nt	nt	0.87	1.5	nt
O=C(N/N=C/c1cccc(Oc2ccccc2)c1)c1cccc(Br)c1	31*	1	-3.9	1.4	1.1
CC1(c2ccccc2)CC(C)(C)N(C(=O)C2CCCO2)c2ccccc21 (stereo not given)	66*	-4	-4.5*	-0.84	1.7
COc1cc(NS(=O)(=O)c2ccc(NC(=O)c3ccco3)cc2)nc(OC)n1	35*	-6	-0.44	-0.63	0.8
O=C(Cn1nnc(-c2cccc(C(F)(F)F)c2)n1)NC1CCCC1	5	8	-0.97	-1.1	1.4
c1ccc(C(c2c[nH]c3ccccc23)c2c[nH]c3ccccc23)nc1	8	-5	nt	-0.79	1
CC(C)N(C(=O)CSc1nc2ccccc2n1Cc1ccc(F)cc1)C(C)C	nt	nt	-6.3*	0.0082	nt
Nc1ncnc2c1nc(Sc1ccc(Cl)cc1)n2[C@@H]1O[C@@H]2COP(=O)(O)O[C@H]2[C@H]1O	nt	nt	nt	-0.21	nt
O=c1c2c3nc4ccccc4nc3n(Cc3ccccc3)c2ncn1Cc1ccco1	13	10	-3.2	0.83	1.1
Oc1ccc(/C=N/Nc2cc(N3CCCC3)nc(N3CCCC3)n2)cc1	31*	17	-1.3	-0.62	0.8
CCN(Cc1ccccc1)C(c1cccs1)c1nnnn1C1CCCCC1 (stereo not given)	15	11	-3	-0.099	0.6
Cc1ccccc1-c1nc2ccccc2c(=O)n1/N=C/c1ccccc1[N+](=O)[O-]	47*	0	-1.9	1.1*	0.9
CN(C)CCNC(=O)CN1C(=O)COc2ccc(C(C)(C)C)cc21	-1	-1	0.033	-0.47	1.4
O=C(NCc1cccc(C(F)(F)F)c1)C1CC(c2ccccc2C(F)(F)F)=NO1 (stereo not given)	nt	nt	-1.8	0.0034	nt
Nc1ccccc1C(=O)N(Cc1ccccc1)Cc1ccccc1	nt	nt	-5.8*	-1.3	nt
O=C(CSc1cn(CCNC(=O)c2cccs2)c2ccccc12)NC1CCCCC1	12	-2	-1.4	2.3	1
Cc1ccc(NC(=O)NCCCc2ccccc2)cc1	9	-3	-1	-0.75	1
O=[N+]([O-])c1cccnc1N1CCC(c2cc(-c3ccc(Cl)cc3Cl)n[nH]2)CC1	59*	2	-0.49	-0.084	1.1
SMILES	PostGolgi ctrl	PostGolgi yeast	Cav3 T inh	hDAT+cocaine	PLAP activator
Cc1ccc2nc(SCCCCOc3ccccc3)[nH]c2c1	2	3	-6.2*	0.87	0.8
COc1ccc(C2Nc3ccccc3C(=O)N2Cc2ccco2)cc1COc1ccccc1F (stereo not given)	16	-19	-5.2*	0.042	1.5
CC[C@H]1CC2CN3CCc4c([nH]c5c([C@H]6C[C@H]7[C@H](CC)CN(C)[C@@H](Cc8c6[nH]c6ccccc86)[C@H]7C(=O)OC)c(OC)ccc45)C(C(=O)OC)(C2)C13	nt	nt	-3.8*	-0.76	nt
OC1(c2cccc(C(F)(F)F)c2)CCN(c2ncnc3c2[nH]c2ccc(F)cc23)CC1	33*	4	nt	nt	1.4
O=C(CCn1c(=O)c2sccc2n(CC(=O)OCc2ccccc2)c1=O)NCc1ccccc1	-3	9	-0.038	-0.0093	0.9
Cc1ccc(OCc2nnc(NC(=O)c3ccco3)s2)c(C)c1	-13	-5	1.5	0.32	1.2
COc1ccc(C(c2nnnn2Cc2ccccc2)N2CCN(c3ccccc3)CC2)cc1 (stereo not given)	nt	nt	-4.5*	0.068	1.6
CCCC(=O)N(CCN(C(=O)CCC)c1ccccc1)c1ccccc1	nt	nt	-4.1*	0.94	nt
